Records with an inconclusive call do not appear. The source made the active and inactive calls. The call rests on the fitted dose curve; in most records, active means well fitted inhibition curve with a large enough effect; inconclusive means small, poorly fitted or top-dose-only effect; inactive means flat fitted curve, though single readings scatter.

Experimental findings from PubChem BioAssay (NCATS) are described below.

Assay in all cases: qHTS profiling for inhibitors of Plasmodium falciparum proliferation (AID 504749); further: nearly all actives have a fitted effect of over 60% in size
Conditions in all cases: P. falciparum in erythrocytes, SYBR Green DNA, 72 h; series mostly up to 28.7 µM

Assay [1] concerns CP329. The gist of the method:
(§1)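 P. falciparum-infected erythrocytes (0.3% parasitemia, 2.5% hematocrit) incubated with compound 72 h at 37 C, 5% CO2. Parasite DNA detected by SYBR Green after lysis, overnight at room temperature; normalised to 0.29 uM artemisinin and DMSO.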

The subject of assay [2] is CP335. The gist of the method:
as §1

Assay [3] has as its system DFO2036. The method, boiled down: as §1
Assay [4] relates to DIV14. The gist of the method: as §1
The test system of assay [5] is DIV17. The gist of the method:
as §1

For assay [6], the system named is DIV30. The gist of the method: as §1
In assay [7] the test system is Dd2. The method, boiled down: as §1
For assay [8], the system named is ECU. The method, boiled down: as §1
Assay [9] concerns FAB9. The gist of the method: as §1
The subject of assay [10] is GB4. The method, boiled down: as §1
Assay [11] has as its system HB3. The gist of the method:
as §1

The subject of assay [12] is ICS. The gist of the method:
as §1

Assay [13] has as its system JCK. The method, boiled down: as §1
The test system of assay [14] is N140. The gist of the method:
as §1

For assay [15], the system named is P93_24. The gist of the method: as §1
Assay [16] has as its system P94_40. The gist of the method:
as §1

In assay [17] the test system is PAD. The method, boiled down: as §1
The test system of assay [18] is PC15. The method, boiled down:
as §1

Assay [19] relates to PC26. The gist of the method:
as §1

In assay [20] the test system is PC49. The gist of the method: as §1
Potency means the concentration at half of the fitted maximal effect.

For `CCNc1nc(Cl)nc(NCC)n1`, the Potency result in [1], in [2], in [3], in [4], in assay [5] and in assay [6] was “inactive” in each case. Also, the Potency entry in assay [7], in [8], in assay [9], in assay [10], in assay [11] and in assay [12] was “inactive” each time. Besides, the Potency entry in [13], in [14], in assay [15], in [16], in assay [17] and in [18] was “inactive” each time. Further, the Potency result in assay [19] and in assay [20] was “inactive” throughout.

As to `COC(=O)C1=CCCN(C)C1`, the Potency result in assay [1], in [2], in [3], in [4], in assay [5] and in [6] was “inactive” throughout. In addition, the Potency result in assay [7], in assay [8], in assay [9], in assay [10], in assay [11] and in assay [12] was “inactive” in each case. Also, the Potency entry in assay [13], in assay [14], in assay [15], in assay [16], in [17] and in assay [18] was “inactive” throughout. In addition, the Potency entry in assay [19] and in assay [20] was “inactive” throughout.

Consider `CCC1(CC)C(=O)NC(=O)NC1=O`, for which the Potency result in assay [1], in [2], in assay [3], in assay [4], in assay [5] and in assay [6] was “inactive” in each case. The Potency entry in assay [7], in [8], in assay [9], in assay [10], in assay [11] and in assay [12] was “inactive” throughout. Besides, the Potency entry in assay [13], in assay [14], in [15], in assay [16], in assay [17] and in assay [18] was “inactive” each time. The Potency entry in [19] and in [20] was “inactive” each time.

For `O=C(O)c1nn(Cc2ccc(Cl)cc2Cl)c2ccccc12`, the Potency entry in assay [1], in assay [2], in [3], in assay [4], in [5] and in [6] was “inactive” in each case. In addition, the Potency result in assay [7], in assay [8], in assay [9], in assay [10], in assay [11] and in [12] was “inactive” each time. The Potency entry in assay [13], in assay [14], in assay [15], in [16], in [17] and in assay [18] was “inactive” throughout. For the same compound, the Potency entry in assay [19] and in [20] was “inactive” throughout.

As to `C[C@H]1C(=O)O[C@@H]2CCN3CC=C(COC(=O)[C@](C)(O)[C@]1(C)O)[C@H]23`, the Potency result in assay [1], in assay [2], in assay [3], in assay [4], in [5] and in assay [6] was “inactive” in each case. The Potency result in assay [7], in assay [8], in assay [9], in [10], in assay [11] and in assay [12] was “inactive” throughout. Besides, the Potency entry in [13], in assay [14], in [15], in assay [16], in assay [17] and in [18] was “inactive” each time. The Potency entry in assay [19] and in assay [20] was “inactive” throughout.

With `CC(C)[N+](C)(CCC(C(N)=O)(c1ccccc1)c1ccccc1)C(C)C`, the Potency result in [1], in assay [2], in assay [3], in assay [4], in [5] and in assay [6] was “inactive” each time. For the same compound, the Potency result in assay [7], in [8], in [9], in [10], in assay [11] and in assay [12] was “inactive” each time. The Potency entry in assay [13], in [14], in assay [15], in [16], in [17] and in [18] was “inactive” in each case. The Potency entry in assay [19] and in [20] was “inactive” each time.

`C[N+]1(CCC(C(N)=O)(c2ccccc2)c2ccccc2)CCCCC1`: the Potency entry in [1], in assay [2], in [3], in assay [4], in assay [5] and in assay [6] was “inactive” in each case. Moreover, the Potency entry in assay [7], in [8], in assay [9], in assay [10], in [11] and in assay [12] was “inactive” in each case. Besides, the Potency result in assay [13], in [14], in assay [15], in [16], in assay [17] and in [18] was “inactive” in each case. The Potency entry in [19] and in [20] was “inactive” in each case.

For the compound `COP(=O)(OC)C(O)C(Cl)(Cl)Cl` (configuration not stated), the Potency result in [1], in assay [2], in [3], in assay [4], in assay [5] and in assay [6] was “inactive” each time. The Potency result in assay [7], in assay [9], in [11], in assay [13], in assay [14] and in assay [15] was “inactive” each time. The Potency result in [16], in assay [17], in [18], in [19] and in [20] was “inactive” each time.

For `C=CCOC(Cn1ccnc1)c1ccc(Cl)cc1Cl` (configuration not stated), the Potency is 12.6 µM (active) in assay [3]; 5.36 µM (active) in assay [4]; 8.49 µM (active) in [5]; 7.57 µM (active) in [6]; 7.08 µM (active) in assay [7]; 3.98 µM (active) in assay [8]. Further, the Potency in [10] was 4.78 µM (active); in assay [11], 11.2 µM (active); in assay [12], 2.51 µM (active); in assay [14] it was 5.62 µM (active); in [15] it was 3.98 µM (active); in assay [16], 10 µM (active). In addition, the Potency is 8.91 µM (active) in assay [17], 8.91 µM (active) in assay [18] and 7.57 µM (active) in assay [19].

With `ClC1=C(Cl)C2(Cl)C(CBr)CC1(Cl)C2(Cl)Cl` (configuration not stated), the Potency entry in assay [1], in assay [3], in [4], in assay [5], in assay [6] and in [7] was “inactive” throughout. For the same compound, the Potency entry in [8], in [9], in assay [10], in assay [11], in assay [13] and in assay [14] was “inactive” in each case. For the same compound, the Potency result in [15], in assay [16], in [17], in assay [18], in assay [19] and in assay [20] was “inactive” in each case.

In the case of `COc1ccc(CN2CCNCC2)c(OC)c1OC`, the Potency entry in [2], in assay [3], in [7], in assay [8], in assay [9] and in assay [11] was “inactive” each time. Moreover, the Potency entry in [12], in assay [13], in [14], in assay [15], in [16] and in assay [17] was “inactive” each time. The Potency result in assay [18] and in assay [20] was “inactive” each time.

As to `C[C@]12C=CC(=O)C=C1CC[C@@H]1[C@@H]2CC[C@@]2(C)[C@H]1CC[C@]2(C)O`, the Potency entry in assay [2], in assay [3], in assay [7], in [8], in [9] and in [11] was “inactive” each time. Moreover, the Potency result in assay [12], in assay [13], in [14], in assay [15], in assay [16] and in assay [17] was “inactive” in each case. For the same compound, the Potency result in [18] and in [20] was “inactive” throughout. Further, the Potency in assay [6] was 16.9 µM (active).

`C[C@]12Cc3nonc3C[C@@H]1CC[C@@H]1[C@@H]2CC[C@@]2(C)[C@H]1CC[C@]2(C)O`: the Potency result in [1], in [3], in assay [4], in assay [5], in assay [6] and in [7] was “inactive” in each case. The Potency result in assay [8], in [9], in assay [10], in assay [11], in assay [13] and in [14] was “inactive” each time. The Potency result in [15], in assay [16], in assay [17], in assay [18], in [19] and in assay [20] was “inactive” throughout.
